Several values for one entry are separate records, joined by “and”; a condition that tells them apart may be missing. Equal values may be shown once. Records with an inconclusive call do not appear. Activity calls are given as the source filed them.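 How the source made its calls, unless noted: active means percent response above a set limit, the screen-wide mean plus 3 SD (cut at about 130% in these data); inactive means the rest.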

Test [1] is described as follows: yeast TOR pathway RPL19A-GFP modulators, primary screen, cell-based, S. cerevisiae, multiplex flow cytometry (AID 1862; in the data active means percent of DMSO control GFP below about 86%;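 further: lower values mimic rapamycin by blocking the RPL19A rise seen in DMSO cells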). Particulars: S. cerevisiae RPL19A-GFP strain, flow cytometry fluorescence, 3 h; at 10 µM; stronger effect = lower value.
Test [2] in a line: modulators of MEP2-GFP levels in yeast, primary screen, S. cerevisiae, multiplex flow cytometry (AID 1867;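 active means GFP response, as percent of the DMSO control, above the screen-wide mean plus 3 SD, about 139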;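 further: median GFP channel fluorescence of barcode-gated MEP2-GFP cells measured by flow cytometry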). The note with it: S. cerevisiae MEP2-GFP strain, 3 h, at 10 µM, stronger effect = higher value, 100% means same as DMSO wells.
A short description of test [3]: modulators of CIT2-GFP expression in yeast, primary screen, S. cerevisiae, GFP fusion, multiplex flow cytometry (AID 1870).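 Further: barcoded CIT2-GFP strain pooled with four other GFP strains with rapamycin as positive control; median GFP fluorescence per well over plate mean of DMSO wells so 100% = DMSO.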 Particulars: 3 h, at 10 µM, stronger effect = higher value.
The nature of test [4]: modulators of LAP4-GFP expression in yeast, primary screen, S. cerevisiae, multiplex flow cytometry (AID 1873;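 active means GFP signal, as percent of the solvent control, above the screen mean plus 3 SD, about 149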). Particulars: 3 h, at 10 µM, stronger effect = higher value. On the technique in general: A flow cytometer gives signals particle by particle.
The nature of test [5]: modulators of AGP1-GFP expression in yeast TOR pathway, primary screen, cell-based, multiplex flow cytometry, S. cerevisiae (AID 1887;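 active means GFP signal above the screen-wide mean plus 3 SD, that is over about 124.5% of the solvent control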;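 further: AGP1-GFP fusion strain of S. cerevisiae within a five-strain barcoded multiplex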). Particulars: 3 h, at 10 µM, stronger effect = higher value.
A short description of test [6]: inhibitors of CD8+ T cell-vesicle binding, pilot screen, LFA-1/ICAM-1 modulator project, MLPCN validation set, flow cytometry (AID 2523;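 active means response below a set limit, under 55% cells CD8-positive and vesicle-bound, and CD8 cells' 90th-percentile brightness under 279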;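 on vesicle binding response: mean PE anti-B7-1 fluorescence of CD8+ cells relative to row control; 100% = QL9-loaded vesicles with DMSO vehicle in the same plate row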). Particulars: 2C mouse CD8+ T cells, at 7 µM, stronger effect = lower value; double positive events: measured here: CD8+/vesicle+ event percentage.
Test [7] concerns the target Integrin beta-1 (Homo sapiens) + Integrin alpha-4 (Homo sapiens) (UniProt P13612+P05556). Kind of test: inhibition of HUTS-21 binding to VLA-4, pilot screen, VLA-4 allosteric modulator project, U937 cells, HUTS-21 mAb, flow cytometry, validation set (AID 2674;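 active means inhibition above 50%, about 3 SD of the validation set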;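 further: antibody binding induced by the VLA-4 ligand LDV present at three times its Kd; 0% = LDV ligand with antibody and no compound and 100% = antibody without LDV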). The note with it: HUTS-21 LIBS mAb binding, at 6.7 µM, stronger effect = higher value, binding induced by LDV ligand.
Test [8] can be described thus: superoxide lowering in aged yeast cells, pilot screen, validation compound set (AID 2706;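 active means superoxide response below 65% of plate, a cut near 3 SD across the whole screen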;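 further: yeast exposed to compound for one week at 30 degrees C before staining; 100% = mean of all compound wells on the same plate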). Particulars: S. cerevisiae aging, superoxide DHE fluorescence; at 10 µM; stronger effect = lower value.
Test [9] concerns the target Beta-adrenergic receptor kinase 1 (Homo sapiens) (UniProt P25098). Kind of test: GRK2 binders displacing RNA aptamer, biochemical, validation, human GRK2, bead flow cytometry (AID 488806;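 active means aptamer binding inhibition above 30%, about 3 SD of noise from non-fluorescent compounds; inactive means inhibition at or below 30%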). The note with it: bead-bound GRK2, FAM-aptamer displacement, at 10 µM, stronger effect = higher value.
The target in test [10] is Beta-2 adrenergic receptor (Homo sapiens) (UniProt P07550). Kind of test: beta2AR agonists driving receptor internalization, pilot screen, cell-based, FAP fluorogen, flow cytometry, validation set (AID 504459;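 active means percent response above 42, roughly 3 SD of non-fluorescent test compounds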;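 further: agonist-driven loss of surface beta2AR via internalization measured by FAP dye flow cytometry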). The note with it: Am2.2-beta2AR cells, FAP surface receptor flow cytometry; at 10 µM; stronger effect = higher value.
Sequence of Beta-2 adrenergic receptor (Homo sapiens) (P07550 whole entry, looked up): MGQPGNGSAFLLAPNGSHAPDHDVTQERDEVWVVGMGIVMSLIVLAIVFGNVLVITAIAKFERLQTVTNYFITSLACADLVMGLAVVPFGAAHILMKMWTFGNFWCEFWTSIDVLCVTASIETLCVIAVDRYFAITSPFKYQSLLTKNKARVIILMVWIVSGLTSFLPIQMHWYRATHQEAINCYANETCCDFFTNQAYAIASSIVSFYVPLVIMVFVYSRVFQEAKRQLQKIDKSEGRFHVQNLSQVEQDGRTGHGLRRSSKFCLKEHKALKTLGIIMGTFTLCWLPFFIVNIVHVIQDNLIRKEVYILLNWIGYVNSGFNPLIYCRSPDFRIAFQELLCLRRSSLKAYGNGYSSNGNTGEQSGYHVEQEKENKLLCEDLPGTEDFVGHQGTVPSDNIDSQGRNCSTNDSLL
Test [11] concerns the target AP-2 complex subunit beta (Homo sapiens) (UniProt P63010). In words: inhibitors of arrestin peptide binding to AP2, pilot screen, biochemical, validation set, GST-AP2 beads, flow cytometry (AID 504541;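 active means inhibition above 54%, about 3 SD of non-fluorescent compounds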;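 further: AP2 carries R879A mutation and is captured from E. coli lysate; bead-bound FITC arrestin peptide fluorescence measuring arrestin peptide binding to AP2; 0% = DMSO wells and 100% = excess unlabeled arrestin peptide control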). Particulars: FITC arrestin peptide, at 10 µM, stronger effect = higher value, AP2 beta2 appendage fragment, R879A mutant.
A short description of test [12]: yeast V-ATPase proton transport modulators, S. cerevisiae, pHLuorin, HTS validation (AID 504600; in the data active means response above about 15%;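 further: plate controls were DMSO for no effect and reference compound for full effect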). Particulars: S. cerevisiae pHLuorin cytosolic pH, at 10 µM, stronger effect = higher value.
In test [13] the test system is anti-desmoglein-3 scFv antibody binding to human DSG3. In words: inhibitors of anti-DSG3 scFv binding to DSG3, pilot screen, biochemical, validation compound set, bead-based, flow cytometry (AID 588368;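 active means binding below the plate cutoff, the plate median minus 3 SD, with a reading above zero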;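 further: signal is the median channel fluorescence of bead-bound GFP antibody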). Particulars: Protein G beads, DSG3-Fc, scFv-GFP binding, at 10 µM, stronger effect = lower value.
Test [14] in a line: inhibitors of fungal efflux pumps CDR1, CDR2, MDR1, pilot screen, validation compound set, multiplex, phenotypic (AID 588506;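 active means efflux inhibition above 0.42, the validation set average plus 4 SD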;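 further: Nile Red retained in cells so higher fluorescence means more efflux inhibition; 0 = negative control wells and 1 = enniatin B 25 µM full block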). Particulars: S. cerevisiae pump-expressing triplex, Nile Red efflux flow cytometry; at 10 µM; stronger effect = higher value; the pumps come from Candida albicans.
For test [15], the target named is ATP-binding cassette sub-family B member 6 (Homo sapiens) (UniProt Q9NP58). In words: ABCB6 transporter inhibitors, pilot screen, K562-ABCB6 cells, flow cytometry, validation set (AID 588550;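 active means inhibition above the screen-wide mean plus 3 SD, about 51%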;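 further: 0% = DMSO wells and 100% = benzethonium chloride 70 µM positive control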). The note with it: K562-ABCB6 porphyrin accumulation, 1 h, at 10 µM, stronger effect = higher value.
Sequence of ATP-binding cassette sub-family B member 6 (Homo sapiens) (Q9NP58 whole entry, looked up): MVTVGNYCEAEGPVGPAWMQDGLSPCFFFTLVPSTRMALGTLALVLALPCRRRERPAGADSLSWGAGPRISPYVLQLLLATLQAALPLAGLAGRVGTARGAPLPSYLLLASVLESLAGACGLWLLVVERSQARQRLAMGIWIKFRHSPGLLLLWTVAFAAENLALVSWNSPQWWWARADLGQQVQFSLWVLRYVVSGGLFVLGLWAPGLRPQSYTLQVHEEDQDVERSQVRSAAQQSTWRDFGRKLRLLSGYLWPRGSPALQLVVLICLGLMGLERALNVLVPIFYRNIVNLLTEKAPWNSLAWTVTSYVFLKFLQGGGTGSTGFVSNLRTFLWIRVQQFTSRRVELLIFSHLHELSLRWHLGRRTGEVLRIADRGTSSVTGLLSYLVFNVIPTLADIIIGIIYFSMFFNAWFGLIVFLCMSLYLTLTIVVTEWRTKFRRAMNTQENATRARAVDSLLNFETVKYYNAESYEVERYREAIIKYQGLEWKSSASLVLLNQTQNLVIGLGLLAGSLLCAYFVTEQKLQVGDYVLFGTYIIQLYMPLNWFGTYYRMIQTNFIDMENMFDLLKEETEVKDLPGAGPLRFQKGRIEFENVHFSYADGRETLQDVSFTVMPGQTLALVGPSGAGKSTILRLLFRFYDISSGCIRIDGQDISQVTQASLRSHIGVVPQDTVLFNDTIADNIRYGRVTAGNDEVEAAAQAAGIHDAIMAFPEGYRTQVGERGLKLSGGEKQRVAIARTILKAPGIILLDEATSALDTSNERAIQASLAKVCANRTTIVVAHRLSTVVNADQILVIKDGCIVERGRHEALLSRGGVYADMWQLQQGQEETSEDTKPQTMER
The nature of test [16]: promoters of myeloid differentiation in arrested cells, primary screen, cell-based, GFP/MAC1 double positive, flow cytometry, validation set (AID 588685;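 active means differentiation response of at least 50%, scaled between solvent and reference control, from cells with both markers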;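 further: compound exposure lasts four days before antibody staining and flow analysis; 0% = DMSO wells and 100% = 5 µM fulvestrant positive control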). Particulars: ER-HoxA9 marrow cells, stronger effect = higher value, normalized: vehicle 0, fulvestrant 100.

Sequence of Integrin beta-1 (Homo sapiens) + Integrin alpha-4 (Homo sapiens) (P05556 whole entry, looked up): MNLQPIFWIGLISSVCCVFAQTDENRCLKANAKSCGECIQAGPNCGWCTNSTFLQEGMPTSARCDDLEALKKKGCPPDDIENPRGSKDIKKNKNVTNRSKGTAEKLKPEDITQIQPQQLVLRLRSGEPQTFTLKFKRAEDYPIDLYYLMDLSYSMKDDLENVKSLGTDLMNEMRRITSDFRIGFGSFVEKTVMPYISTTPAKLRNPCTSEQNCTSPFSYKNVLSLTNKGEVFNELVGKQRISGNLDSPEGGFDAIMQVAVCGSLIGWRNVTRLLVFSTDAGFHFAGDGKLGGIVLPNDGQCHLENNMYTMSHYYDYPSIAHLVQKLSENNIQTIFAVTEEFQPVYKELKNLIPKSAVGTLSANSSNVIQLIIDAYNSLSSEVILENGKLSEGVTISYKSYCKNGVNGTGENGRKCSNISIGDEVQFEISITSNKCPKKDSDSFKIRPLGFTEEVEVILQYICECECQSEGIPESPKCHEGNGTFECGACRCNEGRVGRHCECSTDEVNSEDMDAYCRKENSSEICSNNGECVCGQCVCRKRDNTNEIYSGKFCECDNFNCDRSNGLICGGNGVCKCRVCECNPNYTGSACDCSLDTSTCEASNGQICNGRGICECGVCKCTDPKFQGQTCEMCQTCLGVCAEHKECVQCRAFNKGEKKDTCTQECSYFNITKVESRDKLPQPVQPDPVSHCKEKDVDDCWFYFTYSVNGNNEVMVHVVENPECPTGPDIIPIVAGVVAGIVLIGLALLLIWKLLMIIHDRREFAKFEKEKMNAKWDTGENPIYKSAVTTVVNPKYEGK
Sequence of Integrin beta-1 (Homo sapiens) + Integrin alpha-4 (Homo sapiens) (P13612 whole entry, looked up): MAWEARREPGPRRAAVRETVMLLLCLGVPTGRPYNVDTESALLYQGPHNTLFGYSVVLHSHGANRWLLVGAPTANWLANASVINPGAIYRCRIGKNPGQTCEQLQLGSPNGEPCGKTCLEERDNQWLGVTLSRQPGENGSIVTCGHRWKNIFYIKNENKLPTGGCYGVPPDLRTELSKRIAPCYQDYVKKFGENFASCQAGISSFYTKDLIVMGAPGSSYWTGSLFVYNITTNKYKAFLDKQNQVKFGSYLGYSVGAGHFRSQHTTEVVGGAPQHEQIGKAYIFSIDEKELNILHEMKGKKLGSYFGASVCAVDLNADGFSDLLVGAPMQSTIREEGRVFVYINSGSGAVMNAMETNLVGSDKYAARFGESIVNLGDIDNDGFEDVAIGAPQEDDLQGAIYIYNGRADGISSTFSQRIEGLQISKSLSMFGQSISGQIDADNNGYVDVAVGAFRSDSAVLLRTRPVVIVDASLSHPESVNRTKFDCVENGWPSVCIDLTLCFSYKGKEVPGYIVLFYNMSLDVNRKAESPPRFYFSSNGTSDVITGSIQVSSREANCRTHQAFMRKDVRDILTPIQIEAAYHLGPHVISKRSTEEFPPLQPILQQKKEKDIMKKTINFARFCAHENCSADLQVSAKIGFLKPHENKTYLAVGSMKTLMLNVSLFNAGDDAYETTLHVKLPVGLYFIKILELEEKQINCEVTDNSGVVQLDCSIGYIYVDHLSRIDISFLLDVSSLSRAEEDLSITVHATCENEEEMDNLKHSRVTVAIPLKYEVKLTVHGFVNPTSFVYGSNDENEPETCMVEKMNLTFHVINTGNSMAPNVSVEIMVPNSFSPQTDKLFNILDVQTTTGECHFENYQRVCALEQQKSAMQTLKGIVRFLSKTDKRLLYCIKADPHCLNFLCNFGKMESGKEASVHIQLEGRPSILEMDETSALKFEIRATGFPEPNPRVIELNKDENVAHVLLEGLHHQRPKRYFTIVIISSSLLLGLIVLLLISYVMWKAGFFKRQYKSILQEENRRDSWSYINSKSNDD
Sequence of AP-2 complex subunit beta (Homo sapiens) (P63010 whole entry, looked up, the tested form may be a part, one chain of several): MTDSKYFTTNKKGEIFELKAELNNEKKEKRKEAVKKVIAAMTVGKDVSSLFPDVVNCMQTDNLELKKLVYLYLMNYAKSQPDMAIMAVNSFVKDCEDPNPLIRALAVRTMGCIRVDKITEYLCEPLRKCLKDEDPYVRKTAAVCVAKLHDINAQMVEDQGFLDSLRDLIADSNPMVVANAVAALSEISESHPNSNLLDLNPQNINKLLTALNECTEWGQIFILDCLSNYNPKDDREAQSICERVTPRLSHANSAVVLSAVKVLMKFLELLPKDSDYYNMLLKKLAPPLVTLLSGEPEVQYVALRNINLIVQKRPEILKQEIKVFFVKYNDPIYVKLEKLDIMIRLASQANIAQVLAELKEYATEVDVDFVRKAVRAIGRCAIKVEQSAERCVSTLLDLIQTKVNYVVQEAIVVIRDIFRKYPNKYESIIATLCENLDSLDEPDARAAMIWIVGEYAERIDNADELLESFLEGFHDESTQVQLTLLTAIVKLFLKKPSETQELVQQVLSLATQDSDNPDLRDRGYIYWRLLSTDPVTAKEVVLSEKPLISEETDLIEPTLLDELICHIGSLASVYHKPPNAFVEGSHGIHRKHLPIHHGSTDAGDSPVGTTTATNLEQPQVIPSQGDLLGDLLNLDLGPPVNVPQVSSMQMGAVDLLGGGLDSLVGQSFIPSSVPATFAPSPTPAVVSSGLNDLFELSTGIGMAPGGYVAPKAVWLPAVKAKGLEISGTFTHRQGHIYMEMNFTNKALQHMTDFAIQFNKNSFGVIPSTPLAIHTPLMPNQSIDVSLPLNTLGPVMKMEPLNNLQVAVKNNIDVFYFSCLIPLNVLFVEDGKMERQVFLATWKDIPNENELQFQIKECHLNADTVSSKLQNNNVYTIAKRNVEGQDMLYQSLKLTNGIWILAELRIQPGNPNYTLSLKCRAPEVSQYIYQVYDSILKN
Sequence of Beta-adrenergic receptor kinase 1 (Homo sapiens) (P25098 whole entry, looked up): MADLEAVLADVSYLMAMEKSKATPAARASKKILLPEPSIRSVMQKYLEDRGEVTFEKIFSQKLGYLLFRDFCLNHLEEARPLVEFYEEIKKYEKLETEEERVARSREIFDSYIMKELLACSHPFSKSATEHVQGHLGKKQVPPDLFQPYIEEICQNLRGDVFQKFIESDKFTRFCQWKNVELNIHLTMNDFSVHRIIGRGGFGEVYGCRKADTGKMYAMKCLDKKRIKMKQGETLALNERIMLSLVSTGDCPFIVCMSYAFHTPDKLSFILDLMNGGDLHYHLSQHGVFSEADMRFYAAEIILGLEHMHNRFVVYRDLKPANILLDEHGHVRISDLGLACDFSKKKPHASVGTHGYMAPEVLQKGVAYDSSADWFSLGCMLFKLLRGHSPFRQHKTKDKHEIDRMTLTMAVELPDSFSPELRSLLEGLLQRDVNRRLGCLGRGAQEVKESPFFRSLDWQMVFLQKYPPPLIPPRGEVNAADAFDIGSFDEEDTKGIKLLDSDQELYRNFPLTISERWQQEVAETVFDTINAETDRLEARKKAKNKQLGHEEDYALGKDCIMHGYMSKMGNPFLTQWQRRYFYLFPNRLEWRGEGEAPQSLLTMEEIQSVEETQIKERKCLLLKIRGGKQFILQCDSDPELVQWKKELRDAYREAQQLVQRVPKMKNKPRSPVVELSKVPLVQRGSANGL

By inhibition is commonly meant the relative decrease from the control value, in per cent. As to `CCN(CCCCCN(C)C)Cc1cc2ccccc2o1`, the percent of DMSO control GFP in test [1] was 101% (inactive). The GFP response vs DMSO in [2] is 101% (inactive); in test [4] it was 112% (inactive). Further, in test [3], the percent response of DMSO control is 94.8% (inactive). The GFP response, % of DMSO in test [5] was 106% (inactive). In [6], this molecule registered a double positive events of 64.4%. For the same molecule, in test [6], the vesicle binding response is 206% (inactive). The inhibition in [7] is -0.43% (inactive); in test [11], -2.46% (inactive); in test [15], 10% (inactive). In [8], the superoxide response (% of plate) is 79.9% (inactive). Moreover, the aptamer binding inhibition in test [9] is -1% (inactive). Moreover, the response was -3.86% (inactive) in test [10] and 0.31% (inactive) in test [12]. Also, in test [13], the binding (% of control) was 102% (inactive). Also, the efflux inhibition (fraction of control) in [14] was -0.06 (inactive). Also, the differentiation response in test [16] was 5.6% (inactive).
`CCCCCC(O)c1cccc(OCc2ccc3ccccc3n2)c1` (stereo not given): the percent of DMSO control GFP in test [1] was 101% (inactive). Further, the GFP response vs DMSO in test [2] is 97.6% (inactive); in test [4], 130% (inactive). Besides, the percent response of DMSO control in test [3] is 99% (inactive). Also, in test [5], the GFP response, % of DMSO is 109% (inactive). In test [6], this molecule had a double positive events of 65.2%. For the same molecule, the vesicle binding response in [6] was 227% (inactive). In addition, the inhibition is 22.7% (inactive) in test [7], 6.94% (inactive) in test [11] and 5% (inactive) in test [15]. Moreover, the superoxide response (% of plate) in test [8] was 110% (inactive). The aptamer binding inhibition in test [9] is 2% (inactive). In addition, the response in test [10] is -42.6% (inactive); in test [12], 1.82% (inactive). Besides, in test [13], the binding (% of control) was 92.4% (inactive). The efflux inhibition (fraction of control) in test [14] was 0.04 (inactive). Also, in test [16], the differentiation response is -8.93% (inactive).
Consider `CCOc1ccc(N2C(=O)CNC2=S)cc1`, for which the percent of DMSO control GFP in test [1] is 106% (inactive). For the same molecule, the GFP response vs DMSO is 106% (inactive) in test [2] and 110% (inactive) in test [4]. Also, the percent response of DMSO control in [3] was 105% (inactive). Further, in test [5], the GFP response, % of DMSO is 109% (inactive). The molecule further came in with a double positive events in test [6] of 66.1%. Moreover, the vesicle binding response in test [6] was 202% (inactive). Further, the figures for the inhibition in test [7], in test [11] and in [15] were -0.27% (inactive), 11.9% (inactive) and -4% (inactive), respectively. Also, the superoxide response (% of plate) in test [8] is 105% (inactive). Further, the aptamer binding inhibition in test [9] was 2% (inactive). The response in test [10] is -17.9% (inactive); in test [12] it was -2.61% (inactive). For the same molecule, in [13], the binding (% of control) was 106% (inactive). Also, the efflux inhibition (fraction of control) in [14] was -0.09 (inactive). In addition, the differentiation response in test [16] is 3.88% (inactive).
On to `CC[C@H]1CN2CCc3cc(OC)c(OC)cc3[C@@H]2C[C@@H]1C[C@H]1NCCc2cc(OC)c(OC)cc21`, for which the percent of DMSO control GFP in test [1] is 110% (inactive). The GFP response vs DMSO is 103% (inactive) in test [2] and 106% (inactive) in test [4]. Moreover, in [3], the percent response of DMSO control was 94.5% (inactive). The GFP response, % of DMSO in [5] is 99.9% (inactive). In [6], this molecule displayed a double positive events of 60.1%. Besides, the vesicle binding response in [6] was 140% (inactive). The inhibition was -27.9% (inactive) in test [7], 3.93% (inactive) in [11] and -66% (inactive) in test [15]. In addition, the superoxide response (% of plate) in [8] was 86.3% (inactive). Besides, in [9], the aptamer binding inhibition is -7% (inactive). Besides, the values for the response in test [10] and in [12] were 10.4% (inactive) and -3.02% (inactive), respectively. Moreover, the binding (% of control) in test [13] was 106% (inactive). Moreover, the efflux inhibition (fraction of control) in [14] is -0.24 (inactive). The differentiation response in test [16] was 14.4% (inactive).
As to `CCN(CC)CC(=O)Nc1c(C)cccc1C`, the percent of DMSO control GFP in [1] was 106% (inactive) and 100% (inactive). The GFP response vs DMSO was 109% (inactive) and 94.1% (inactive) in test [2]; 105% (inactive) and 98.2% (inactive) in test [4]. Besides, the percent response of DMSO control in test [3] is 101% (inactive) and 109% (inactive). Moreover, in test [5], the GFP response, % of DMSO was 107% (inactive) and 105% (inactive). Besides, in test [6], the double positive events was 65.6% and 64.5%. In addition, the vesicle binding response in [6] was 12800% (inactive). Further, the inhibition in test [7] is 6.4% (inactive) and 0.94% (inactive); in test [11] it was -9.42% (inactive) and -7.53% (inactive); in [15], 10% (inactive) and 7% (inactive). For the same molecule, in test [8], the superoxide response (% of plate) was 87.6% (inactive) and 113% (inactive). Besides, the aptamer binding inhibition in test [9] was 5% (inactive) and 0% (inactive). In addition, the response in test [10] was -4.24% (inactive) and -9.06% (inactive); in test [12] it was -5.61% (inactive) and -5.05% (inactive). Further, the binding (% of control) in test [13] was 94.5% (inactive) and 99.9% (inactive). Besides, in test [14], the efflux inhibition (fraction of control) is 0.05 (inactive) and -0.1 (inactive). For the same molecule, in test [16], the differentiation response is -8.8% (inactive) and -15.2% (inactive).

The values are drawn from PubChem BioAssay.
